An excerpt weighted towards active compounds, which were near 19% of everything screened.
HT1080 IDH1KD tx: qHTS for induction of synthetic lethality in tumor cells producing 2HG: qHTS for the HT-1080-IDH1KD cell line; HT-1080 IDH1 knockdown viability, ATP luminescence, 48 h; Potency, µM (highest dose often 46.1 µM), usual class: cytotoxic; actives 2% (n = 360,000); AID 686971, 2013
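Luminescent ATP read-out (CellTiter-Glo, 10 min at room temperature) after 48 h compound exposure at 37 °C gave viability of IDH1-knockdown HT-1080 cells. Activity was normalised to DMSO and cell-free wells, then fitted as concentration-response curves.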
IL-1B inflam inh: qHTS for Inhibitors of Inflammasome Signaling: IL-1-beta AlphaLISA Primary Screen | THP-1 LPS/ATP IL-1B secretion, AlphaLISA, 16 h; stronger effect = lower value | activity change, % at 57.5 µM | actives 4.7% (n = 360,000); in the data active = activity change below about -50%; inconclusive = mostly about -30% to -49%
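THP-1 cells pretreated 1 hr with compounds (up to 57.5 uM final), then stimulated with LPS (250 ng/mL final) plus ATP (1.25 mM final); secreted IL-1B measured by AlphaLISA after 16 hr, decreased signal indicating inhibition.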
DT40 TDP1 CPT: qHTS for Inhibitors of human tyrosyl-DNA phosphodiesterase 1 (TDP1): qHTS in cells in presence of CPT. actives 12% (n = 420,000). AID 686979, 2013. chicken DT40 Tdp1-/-;hTDP1 cells + 20 nM CPT, ATP luminescence, 48 h. Potency, µM (series often up to 46.2 µM), actives largely listed as inhibitors; also: nearly all actives have a fitted effect of over 55% in size
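Chicken DT40 Tdp1-/- cells complemented with human TDP1, 400 cells/well, exposed to compounds plus 20 nM camptothecin for at least 48 h at 37 C; viability read as ATP content by CellTiter-Glo luminescence.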
DT40 TDP1 no CPT: qHTS for Inhibitors of human tyrosyl-DNA phosphodiesterase 1 (TDP1): qHTS in cells in absence of CPT; DT40 Tdp1-/- hTDP1 cells, no CPT, ATP luminescence, 48 h; Potency, µM (series often up to 46.2 µM), hits mostly inhibitors; actives 15% (n = 420,000); AID 686978, 2013; also: nearly all actives have a fitted effect of over 55% in size
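Camptothecin absent (DMSO only). Human TDP1-complemented DT40 knockout cells, 400 cells/well, 37 °C for minimum 48 hr; ATP measured via CellTiter-Glo, 30 min dark incubation, luminescence.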
HT1080NT lethal: qHTS for induction of synthetic lethality in tumor cells producing 2HG: qHTS for the HT-1080-NT fibrosarcoma cell line; HT-1080-NT fibrosarcoma viability, CellTiter-Glo ATP luminescence, 48 h; Potency, µM (top dose mostly 46.1 µM), usual class: cytotoxic; actives 1.6% (n = 360,000); AID 686970, 2013;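 also: NT is the 2HG producing partner of a matched IDH1 knockdown line; nearly all actives have a fitted effect of over 55% in size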
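Viability of the 2HG-overproducing fibrosarcoma line after 48 hours of compound exposure at 37 degrees C was determined by luminescence with CellTiter-Glo, and concentration-effect curves were then fitted and categorized.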
Large screens that a line does not name were inactive. Unless noted, calls follow the shape of the dose curve; as a rule, active = well fitted curve in the direction sought with a large enough effect; inconclusive = small, poorly fitted or top-dose-only effect, or another doubt; inactive = no such curve, though single readings can be large; an effect the other way counts as inactive or inconclusive.

Cn1c(=O)c2c(nc(SCCN3CCCCC3)n2C)n(C)c1=O	none
Cc1cc(C)c(C)c(OCC(=O)NCc2nc(-c3ccccc3)no2)c1	none
CC(C)(C)Nc1ncnc2sc(-c3ccccc3)cc12	DT40 TDP1 CPT 26µM, DT40 TDP1 no CPT 23µM
Clc1nssc1=Nc1ccc(Br)cc1	HT1080 IDH1KD tx inconclusive, IL-1B inflam inh -97, DT40 TDP1 CPT 10µM, DT40 TDP1 no CPT 13µM, HT1080NT lethal 16µM
O=C(Nc1nc(-c2ccccn2)cs1)c1ccc(Br)s1	HT1080 IDH1KD tx 1.4µM, DT40 TDP1 CPT 1µM, DT40 TDP1 no CPT 0.65µM, HT1080NT lethal 2µM
CC1(C)CC(=O)c2cc(-c3nc(-c4ccc(F)cc4)cs3)c(=O)[nH]c2C1	none (no result: HT1080 IDH1KD tx, IL-1B inflam inh, HT1080NT lethal)
CC1CCCN(CCOc2ccc3ccccc3c2Br)C1 (configuration not stated)	HT1080 IDH1KD tx 18.4µM, IL-1B inflam inh -215.8, DT40 TDP1 CPT inconclusive, DT40 TDP1 no CPT inconclusive, HT1080NT lethal 20.6µM
COc1ccccc1N1CCN(C(=O)c2sc3nc(-c4ccccc4)cn3c2C)CC1	IL-1B inflam inh -75.5, DT40 TDP1 CPT 16.4µM, DT40 TDP1 no CPT 18.4µM
CC(C)CN(C(=O)c1ccc(S(=O)(=O)N2CCOCC2)cc1)C1CCS(=O)(=O)C1 (configuration not stated)	none
CSc1ccccc1NC(=O)CN(C)CC(=O)c1c(C)[nH]c2ccccc12	DT40 TDP1 CPT inconclusive, DT40 TDP1 no CPT inconclusive
CC(C)(C)C(=O)NC(=S)Nc1sc2c(c1C#N)CCCCC2	DT40 TDP1 CPT inconclusive, DT40 TDP1 no CPT 23µM
O=c1[nH]nc(CNc2ccc(OC(F)(F)F)cc2)c2ccccc12	DT40 TDP1 CPT 20.6µM, DT40 TDP1 no CPT 18.4µM
CSC1=NC=C(C#N)C2=NC(c3c(Cl)cccc3Cl)NN12 (configuration not stated)	HT1080 IDH1KD tx inconclusive, DT40 TDP1 CPT inconclusive, DT40 TDP1 no CPT inconclusive, HT1080NT lethal inconclusive
O=S(=O)(CCNCc1ccccc1)NC1CCCCC1	DT40 TDP1 CPT inconclusive
COc1ccc(C(=O)CCN(C)C)c2ccccc12	DT40 TDP1 CPT 1.3µM, DT40 TDP1 no CPT 2.8µM (no result: HT1080 IDH1KD tx, IL-1B inflam inh, HT1080NT lethal)
Cc1cccc(C)c1NC(=O)CN(C)C(=O)CC1Sc2ccccc2NC1=O (configuration not stated)	none
COc1ccc(Cc2nnc(NC(=O)c3ccc(OC)c(OC)c3)s2)cc1	DT40 TDP1 CPT 23µM, DT40 TDP1 no CPT 23µM
CCc1ccc2c(CN3CCc4cc(OC)c(OC)cc4C3)cc(=O)oc2c1	DT40 TDP1 CPT inconclusive, DT40 TDP1 no CPT 23.1µM
CC(C)(C)c1ccc(C(=O)C=[N+]=[N-])cc1	DT40 TDP1 CPT 26µM, DT40 TDP1 no CPT 15µM
O=C(Nc1cccc(F)c1)c1oc2ccccc2c1NC(=O)C12CC3CC(CC(C3)C1)C2	none (no result: HT1080 IDH1KD tx, IL-1B inflam inh, HT1080NT lethal)
CCCn1c(-c2cc(OC)c(OC)c(OC)c2)nc2c1c(=O)[nH]c(=O)n2Cc1ccccc1	DT40 TDP1 CPT 3.3µM
Cc1cccc(/C=C/C(=O)c2ccc(NC3=NCCCS3)cc2)c1	HT1080 IDH1KD tx inconclusive, IL-1B inflam inh -87, DT40 TDP1 CPT 13µM, DT40 TDP1 no CPT 7.3µM, HT1080NT lethal inconclusive
CCOC(=O)c1c(NC(=O)CSc2c[nH]c3ccccc23)sc2c1CCCC2	HT1080 IDH1KD tx inconclusive, DT40 TDP1 CPT inconclusive, DT40 TDP1 no CPT inconclusive, HT1080NT lethal inconclusive
